Active and inactive are the calls of the source. Unless noted, the rule behind the calls is not given here.
Legend:
[1] = HepG2 liver cancer cell viability effects, profiling panel, resazurin fluorescence, 24 h, PK04 Diversity Set (AID 1172); details: higher = more signal; note: test concentration not given here
[2] = basal S. cerevisiae growth modulation, no modifier, primary screen, OD600, strain BY4716, 24 h, basal condition (AID 1173); details: OD600, 24 h; higher = more signal, called active from +8 up or from −8 down unless noted
[3] = MM1S myeloma cell viability, profiling panel, resazurin fluorescence, basal, 24 h, PK04 Diversity Set (AID 1174); details: higher = more signal, called active from +8 up or from −8 down unless noted;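 note: MM1S multiple myeloma cell line; test concentration not given here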
[4] = target: Dihydroorotate dehydrogenase (quinone), mitochondrial (Plasmodium falciparum (isolate 3D7)) (UniProt Q08210); test: PfDHODH enzyme inhibitors, primary screen, biochemical, C-terminal His tag, absorbance 600 nm (AID 1175); details: DCIP absorbance 600 nm; higher = more signal, called active from +8 up or from −8 down unless noted;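 note: recombinant parasite enzyme with a five histidine tag at its C terminus; test concentration not given here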
[5] = P. aeruginosa biofilm formation inhibitors, primary screen, strain PAO1, LB-PBS medium, absorbance 600 nm (AID 1176); note: test concentration not given here; details: P. aeruginosa PAO1 growth/biofilm, A600, 12 h; higher = more signal
[6] = S. cerevisiae RM11-1a growth modifiers, primary screen, strain RM11-1a, OD600, basal, 24 h (AID 1177); details: OD600, 24 h; higher = more signal, called active from +8 up or from −8 down unless noted;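 note: cultures grown under basal conditions with no added stressor; test concentration not given here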
[7] = E. coli acrAB mutant growth effects, primary screen, E. coli filamentation inducers, strain DRC39, OD650, 24 h (AID 1178); details: higher = more signal, called active from +8 up or from −8 down unless noted;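 note: growth measured as culture turbidity by optical density at 650 nm; test concentration not given here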
[8] = E. coli acrAB mutant growth effects, primary screen, E. coli filamentation inducers, strain DRC39, OD650, 48 h (AID 1179);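 note: screen aims at cell division blockers that make cells filament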; details: E. coli DRC39 delta-acrAB growth, higher = more signal, called active from +8 up or from −8 down unless noted
[9] = RPMI8226 myeloma cell viability, profiling panel, resazurin fluorescence, basal, 24 h, PK04 Diversity Set (AID 1180); details: higher = more signal; RPMI8226 viability, resazurin fluorescence, 24 h unless noted;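 note: RPMI8826 multiple myeloma cell line at 5000 cells per well; test concentration not given here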
[10] = target: E3 ubiquitin-protein ligase XIAP (Homo sapiens) (UniProt P98170); test: XIAP binders, primary screen, biophysical, small-molecule microarray, fluorescence 635 nm (AID 1181); details: small-molecule microarray binding, higher = more signal;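 note: score merges 667 nm emission and signal to noise over triplicate slides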
Sequence of E3 ubiquitin-protein ligase XIAP (Homo sapiens) (P98170 whole entry, looked up): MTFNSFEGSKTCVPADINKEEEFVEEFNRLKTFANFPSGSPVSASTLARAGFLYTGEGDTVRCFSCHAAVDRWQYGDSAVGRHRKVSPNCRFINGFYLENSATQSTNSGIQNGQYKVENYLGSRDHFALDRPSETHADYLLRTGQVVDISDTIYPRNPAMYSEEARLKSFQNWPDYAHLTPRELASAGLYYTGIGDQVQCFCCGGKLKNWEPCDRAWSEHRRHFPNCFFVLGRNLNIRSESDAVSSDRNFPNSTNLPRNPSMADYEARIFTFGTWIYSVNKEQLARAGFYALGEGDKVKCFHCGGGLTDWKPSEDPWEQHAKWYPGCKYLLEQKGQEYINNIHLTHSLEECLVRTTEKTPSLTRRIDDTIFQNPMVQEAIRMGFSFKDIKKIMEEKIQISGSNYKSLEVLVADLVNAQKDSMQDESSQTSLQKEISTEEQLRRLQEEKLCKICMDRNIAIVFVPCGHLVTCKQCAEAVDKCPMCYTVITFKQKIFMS

Sequence of Dihydroorotate dehydrogenase (quinone), mitochondrial (Plasmodium falciparum (isolate 3D7)) (Q08210 whole entry, looked up): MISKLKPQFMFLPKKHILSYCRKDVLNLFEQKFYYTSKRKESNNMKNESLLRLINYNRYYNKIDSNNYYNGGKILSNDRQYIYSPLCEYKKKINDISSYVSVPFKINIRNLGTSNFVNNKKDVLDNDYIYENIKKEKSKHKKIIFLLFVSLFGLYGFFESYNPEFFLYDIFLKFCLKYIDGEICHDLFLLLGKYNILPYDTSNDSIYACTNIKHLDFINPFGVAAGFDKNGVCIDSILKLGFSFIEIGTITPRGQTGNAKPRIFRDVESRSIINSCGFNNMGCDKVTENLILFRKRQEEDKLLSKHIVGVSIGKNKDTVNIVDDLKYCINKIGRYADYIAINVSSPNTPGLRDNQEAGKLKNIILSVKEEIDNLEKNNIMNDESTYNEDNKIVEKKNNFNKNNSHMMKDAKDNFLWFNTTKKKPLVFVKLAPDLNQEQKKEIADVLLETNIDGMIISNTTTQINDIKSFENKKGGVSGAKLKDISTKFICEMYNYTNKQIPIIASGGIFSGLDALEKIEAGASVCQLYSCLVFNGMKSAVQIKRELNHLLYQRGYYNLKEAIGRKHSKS

Compound	z-score [1]	z-score [2]	z-score [3]	composite z-score [4]	z-score [5]	z-score [6]	z-score [7]	z-score [8]	z-score [9]	composite z-score [10]
CCc1cc2c(nc1CC)CCN(CCC(C)=NOC)C2	-0.64	-0.37 (inactive)	0.0324 (inactive)	0.273 (inactive)	0.0738 (inactive)	0.246 (inactive)	-0.983 (inactive)	-2.63 (inactive)	0.0393	-0.0773
C[C@@H]1OC=C2[C@@H](O)[C@H]3O[C@H]3C(=O)[C@]23[C@H]1[C@H]1C2=C([C@@H](O)[C@H]4O[C@H]4C2=O)[C@@H]3O[C@@H]1C	0.216	0.243 (inactive)	0.103 (inactive)	-0.0198 (inactive)	0.0251 (inactive)	-0.541 (inactive)	-0.03 (inactive)	-0.0416 (inactive)	0.864	-0.135
CN1CCC(c2ccc(CO)cc2)=CC1c1cccs1 (stereo not given)	-0.792	-1.01 (inactive)	-0.694 (inactive)	0.083 (inactive)	-0.329 (inactive)	1.13 (inactive)	-0.543 (inactive)	-0.447 (inactive)	-0.118	0.152
COC(=O)[C@@]1(Cc2ccccc2)[C@H]2c3cc(C(=O)N(C)C)[nH]c3C[C@H]2CN1C(=O)c1ccccc1	-0.154	0.887 (inactive)	-0.693 (inactive)	-0.434 (inactive)	0.0944 (inactive)	0.439 (inactive)	-0.513 (inactive)	0.0889 (inactive)	-0.57	0.215
CCCc1cc2c(n1Cc1cccc(Cl)c1)C(C)C1CN(C(=O)c3ccccc3)C(C)(C(=O)OC)C21 (stereo not given)	-1.04	0.773 (inactive)	-1.7 (inactive)	-0.403 (inactive)	0.619 (inactive)	0.616 (inactive)	-0.423 (inactive)	-0.0676 (inactive)	-1.56	0.621
COC(=O)[C@H]1[C@H](c2ccccc2)C(=O)[C@]2(O)c3ccccc3O[C@@]12c1ccccc1	-0.514	-2.2 (inactive)	-0.417 (inactive)	-1.36 (inactive)	0.711 (inactive)	-1.43 (inactive)	0.401 (inactive)	-1.04 (inactive)	-0.865	0.17
COC(=O)[C@H]1C(=O)c2ccccc2O[C@@](C(=O)OC)(c2ccccc2)[C@@H]1c1ccccc1	-0.515	-0.54 (inactive)	-0.0272 (inactive)	0.0983 (inactive)	-0.233 (inactive)	0.174 (inactive)	0.27 (inactive)	0.419 (inactive)	0.223	0.182
O=P(c1ccccc1)(c1ccccc1)N1CC2(CC2)CC(O)(c2ccccc2)C1 (stereo not given)	-0.561	0.12 (inactive)	-1.03 (inactive)	-0.001 (inactive)	0.315 (inactive)	0.445 (inactive)	-0.32 (inactive)	0.158 (inactive)	-1.22	0.143
